Measured values taken from PubChem BioAssay AID504577 (NMMLSC, 2011).
About 1,300 (0.37%) of roughly 350,000 compounds were called active. Rule as the data show it: active = response mostly above about 7.3% (no sharp cut-off); inactive = mostly below about 5.4%. The entries come from a sample that favours actives as a whole.

experiment: regulators of yeast V-ATPase proton pumping, primary screen, pHLuorin cytosolic pH fluorescence (AID 504577); also: actives read high; settings: S. cerevisiae, at 10 µM, hits give high values

SMILES | response
O=C(C1=C[C@H](C2CC2)C[C@H](OCc2ccc(CO)cc2)O1)N1CCN(Cc2ccccc2)CC1 | 10.9% (active)
Cc1cc(C)n(CC(=O)Nc2ccc([N+](=O)[O-])cc2)n1 | -0.28% (inactive)
Cc1cc(=O)[nH]c(SCc2ccc(Cl)cc2)n1 | -0.98% (inactive)
COc1ccc(NS(=O)(=O)c2ccc(F)cc2F)cn1 | -2.01% (inactive)
COc1ccc(OCCn2ccnc2C)cc1 | 1.9% (inactive)
O=C1c2ccccc2C(=O)N1CCCCCCN1C(=O)c2ccccc2C1=O | 9.59% (active)
O=C(CSc1nc2ccccc2c(=O)n1CCCO)N1CCc2ccccc21 | 1.92% (inactive)
COC(=O)C(C)n1cnc2c(nnn2-c2ccc(F)cc2)c1=O (stereo unspecified) | 1.53% (inactive)
O=C(c1cccs1)N1C[C@H](n2cc(C3CC3)nn2)[C@@H](O)C[C@@H]1c1ccccc1 | -2.35% (inactive)
Cc1cc(C(C)(C)C)cc(S(=O)(=O)Nc2ccc(C(=O)O)cc2)c1C | -1.72% (inactive)
COC(=O)COc1ccc2c(=O)c(Oc3ccccc3Br)coc2c1 | 7.76% (active)
Cc1nnsc1C(=O)N/N=C/c1cccc(C(F)(F)F)c1 | 3.26% (inactive)
COc1ccc(C(=O)N(Cc2ccccc2)c2ccc(C)cc2)cc1S(=O)(=O)N1CCOCC1 | 7.49% (active)
O=C(CC(n1cncn1)C(Cl)(Cl)Cl)c1ccc([N+](=O)[O-])cc1 (stereo unspecified) | 4.51% (inactive)
COc1ccc(N2C(=O)C(CC(=O)Nc3ccc(F)cc3)N(CCc3cccs3)C2=O)cc1 (stereo unspecified) | -0.54% (inactive)
CCC(C(=O)OC)n1cnc2scc(-c3ccc(C)cc3)c2c1=O (stereo unspecified) | -4.95% (inactive)
Cc1nc2ccccc2c(=O)n1-c1ccc(F)c(NC(=O)c2cccs2)c1 | -7.41% (inactive)
COc1ccc(N2CCN(C(=O)CNC(=O)c3ccc(C(C)(C)C)cc3)CC2)cc1 | 13.9% (active)
Brc1cnc(N2CCCC2)nc1N1CCCCC1 | -0.57% (inactive)
Cc1cc(CO)nn1-c1ccc([N+](=O)[O-])cc1 | 15.4% (active)
O=C(NC1CCN(Cc2ccccc2)CC1)c1ccc(Oc2cc(Cl)cc(Cl)c2)o1 | 0.98% (inactive)

SMILES | response
CCCc1cc(=O)[nH]c(SCc2cc(=O)oc3c(C)c(C)ccc23)n1 | -2.17% (inactive)
COc1ccccc1C(=O)N1C(CC(=O)Nc2ccccc2C)C(=O)NC2CCCCC21 (stereo unspecified) | 9.51% (inactive)
COC(=O)C(C)n1cnc2c(nnn2-c2cccc(Cl)c2)c1=O (stereo unspecified) | 16.6% (active)
Cc1cc(=O)[nH]c(SCC(N)=O)c1C#N | 23.4% (active)
CCOc1nc(OCC)nc(-n2cc(-c3ccccc3)nn2)n1 | 0.96% (inactive)
Cc1cc(C(F)(F)F)nn1CC(=O)N1CCCC1 | 6.02% (inactive)
O=C(Nc1ccc(N2CCOCC2)cc1)c1ccc(-c2ccccc2[N+](=O)[O-])o1 | -1.06% (inactive)
COCCN1C2=C(COC(C)(C)C2)C(=S)NC1c1ccccc1 (stereo unspecified) | 1.2% (inactive)
COC(=O)c1ccc(/C=C2/C(=O)Oc3ccccc32)cc1 | -0.46% (inactive)
CCCc1cc(=O)oc2cc(OCC(=O)Nc3ccc(CN4CCOCC4)cc3)c(Cl)cc12 | -2.48% (inactive)
O=C(Nc1ccc(S(=O)(=O)Nc2nccs2)cc1)c1cc(-c2ccncc2)nc2ccccc12 | 2.45% (inactive)
CCOc1cc(C(=O)N(Cc2ccccc2)c2ccc(C)cc2)ccc1OCC(=O)N1CCOCC1 | -0.49% (inactive)
COc1ccccc1CNC(=O)COc1ccc(C)nc1[N+](=O)[O-] | -0.89% (inactive)
Cc1cc(=O)oc2c(C)c(OCC(=O)NCCN3CCOCC3)ccc12 | 1.98% (inactive)
CCOc1ccc(-n2c(SCC(=O)Nc3cc(C(=O)O)ccc3Cl)nc3ccccc3c2=O)cc1 | 2.47% (inactive)
COC(=O)c1c(-c2ccc(C)cc2)csc1N | 6.85% (active)
Cc1ccc(NC(=O)NC(=O)c2ccccc2)cc1F | -0.67% (inactive)
Cc1csc(NC(=O)CSc2nc(=O)cc(N)n2-c2ccc(F)cc2)n1 | 1.91% (inactive)
Cc1cc(OC(C)C(=O)Nc2ccc(S(=O)(=O)Nc3onc(C)c3C)cc2)cc(C)c1Cl (stereo unspecified) | -1.29% (inactive)
CCCCn1c(N)c(N(CCOC)C(=O)c2oc3ccc(OC)cc3c2C)c(=O)[nH]c1=O | 0.93% (inactive)
O=C(C1=C[C@H](c2ccc(C(F)(F)F)cc2)C[C@H](OCc2ccc(CO)cc2)O1)N1CCN(Cc2ccccc2)CC1 | 3.16% (inactive)

SMILES | response
CN1CCN(S(=O)(=O)c2cccc(C(=O)Nc3cccc(S(N)(=O)=O)c3)c2)CC1 | 0.8% (inactive)
O=C(Cc1ccccc1)NCC1OCCc2ccccc21 (stereo unspecified) | 2.21% (inactive)
CN1CCNC(=O)C1CC(=O)NCCC1=CCCCC1 (stereo unspecified) | 1.15% (inactive)
COc1ccc(Oc2coc3cc(OC(=O)c4cncc(Br)c4)ccc3c2=O)cc1 | 2.46% (inactive)
COc1ccc(S(=O)(=O)N2CCCCC2)cc1NC(=O)C1CC(=O)N(c2ccc3c(c2)OCCO3)C1 (stereo unspecified) | -6.01% (inactive)
Cc1ccc(C(=O)Nc2nc3ccc(Cl)cc3s2)o1 | 20.1% (active)
Cc1cc(C(=O)Nc2nnc(C3CC3)s2)c(C)s1 | 3.66% (inactive)
CC(C)=CCCC1(C)C=Cc2c(ccc3c2[nH]c2cc(O)c(C)cc23)O1 (stereo unspecified) | -1.63% (inactive)
C=C(C)CNc1cc(S(=O)(=O)N2CCOCC2)ccc1Oc1ccccc1 | 1.92% (inactive)
OC1CN=C2Sc3ccccc3N2C1 (stereo unspecified) | 3.08% (inactive)
CCn1c(COc2ccccc2)nnc1SCC(=O)Nc1ccc2c(c1)OCCO2 | -3.48% (inactive)
COC(=O)c1cc(Oc2ccc(S(=O)(=O)N3CCOCC3)cc2[N+](=O)[O-])cc(C(=O)OC)c1 | 13.9% (active)
COc1cccc(N2CCN(C(=O)Nc3ccc4c(c3)NC(=O)CO4)CC2)c1 | 0.53% (inactive)
O=C(O)c1ccc(-n2cccc2)cc1O | -0.56% (inactive)
O=C(CSc1nnc(SCc2ccc(Cl)cc2)s1)N/N=C/c1ccccc1Cl | -0.5% (inactive)
CSc1sc(C)cc1C1C(C#N)=C(N)N(c2cccnc2)C2=C1C(=O)CCC2 (stereo unspecified) | -0.16% (inactive)
CCCc1nnc(NC(=O)c2cc(OC)cc(OC)c2)s1 | 12.9% (active)
COc1ccc2nc(N3C(=O)C(O)=C(C(=O)c4ccco4)C3c3ccco3)sc2c1 (stereo unspecified) | -1.37% (inactive)
NS(=O)(=O)c1ccc(CCNC(=O)c2ccc([N+](=O)[O-])cc2[N+](=O)[O-])cc1 | 0.09% (inactive)
